From PubChem BioAssay AID504652 (National Center for Advancing Translational Sciences (NCATS), 2011)
Out of some 360,000 compounds screened, about 11,000 (3.1%) were called active. The sample holds actives, similar compounds and a random draw of the others, so the mix is not that of the screen. Unmarked numbers belong to inactive results. No stated cut-off is given here; in the data, active means activity change below about -30%; inactive means the rest.

target: D(1A) dopamine receptor (Homo sapiens) (UniProt P21728); experiment: Antagonist of Human D 1 Dopamine Receptor: qHTS; details: HEK293 TREx D1 cells, calcium flux, dopamine EC80; at 10 µM; hits give low values
Sequence (P21728 whole entry, looked up): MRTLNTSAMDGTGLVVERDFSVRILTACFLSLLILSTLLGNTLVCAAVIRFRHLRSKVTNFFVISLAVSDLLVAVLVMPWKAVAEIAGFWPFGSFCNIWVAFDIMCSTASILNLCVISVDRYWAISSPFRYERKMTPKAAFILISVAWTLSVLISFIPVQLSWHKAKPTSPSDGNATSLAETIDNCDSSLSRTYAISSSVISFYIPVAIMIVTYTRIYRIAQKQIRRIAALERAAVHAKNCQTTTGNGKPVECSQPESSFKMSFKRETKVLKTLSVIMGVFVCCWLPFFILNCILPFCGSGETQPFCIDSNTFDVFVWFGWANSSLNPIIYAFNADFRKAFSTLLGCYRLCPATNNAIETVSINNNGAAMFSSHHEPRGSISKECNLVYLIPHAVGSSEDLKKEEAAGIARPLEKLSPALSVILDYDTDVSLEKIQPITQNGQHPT
Excerpt: Dopamine receptors (DARs) are involved in the etiology and/or therapy of a number of neuropsychiatric and endocrine disorders. For instance, all receptor-based antiparkinsonian drugs work via stimulating the […] DAR subtype whereas all FDA-approved antipsychotic agents are antagonists of this receptor. […] There are three different types of allosteric modulators that we are seeking, two of which will stimulate or augment receptor signaling, allosteric agonists and potentiators, while the third, allosteric antagonists, will attenuate receptor signaling. The present primary screening assay measures compound antagonism after an EC80 addition of dopamine by tracking calcium flux in a […], inducible Hek293 Trex D1 cell line. NIH Chemical Genomics Center [NCGC] NIH Molecular Libraries Probe Centers Network [MLPCN] MLPCN Grant: NS064831-01 Assay Submitter (PI): David Sibley
Freshly passaged cells are plated in 1536 well black, clear bottom plates at a density of 4000 cells/well in 3 ul of complete media containing 1x tetracycline inducer. After an overnight incubation at 30 C in 5% CO2, cells are loaded with 2 ul of the no wash Calcium Assay Kit (ABD Bioquest) and incubated at room temperature for 30 to 90 minutes. Agonist read: A 10 cycle (1 second/cycle) baseline measurement is taken and then the FDSS online 1536 pintool delivers 23 nl of compound library (as well as dopamine controls) to the plate. The plate is measured for kinetically at 1 cycle/sec for 180 seconds. Following the 180 second read, 1 ul of an EC80 (negative modulation assay) is delivered by an onboard pipette head. Measurements are taken kinetically for an additional 180 seconds.
On the % scale 0 is the no-effect control and ±100 the full control effect.

| Structure (SMILES) | activity change, negative = inhibition |
| --- | --- |
| CN(C)CCOC(=O)C(c1ccccc1)C1(O)CCCC1 (stereo unspecified) | -42.6% (active) |
| CCc1ccc(Oc2coc3cc(O)ccc3c2=O)cc1 | -2.88% |
| CN(CC1CCCO1)S(=O)(=O)c1ccc(C(=O)Nc2ccc([N+](=O)[O-])cc2)cc1 (stereo unspecified) | -32.3% (active) |
| CCOc1cc2[nH]c(=O)n(Cc3ccc(C(=O)NCCN(CC)CC)cc3)c(=O)c2cc1OCC | 5.18% |
| Cc1c(Cl)cccc1-c1ccc(CNCCCSc2nnnn2C)o1 | -35% (active) |
| CCc1ccccc1N1CC(c2nc3ccccc3n2CCCCOc2ccccc2)CC1=O (stereo unspecified) | -13.7% |
| COc1ccc(CN2C(=O)C(NC(=O)c3cccc(C)c3)(C(F)(F)F)N=C2c2ccccc2)cc1 (stereo unspecified) | 2.79% |
| Cc1ccc(Nc2nc3ccccc3nc2-n2nc(C)cc2C)c(Cl)c1 | 6.62% |
| Cn1c(=O)c(=O)n(C)c2cc(S(=O)(=O)NCCc3ccccc3)ccc21 | -4.68% |
| COc1ccc(Cn2c(C(=O)O)c(CNCc3cccc(OC)c3)c3ccc(C)cc32)cc1 | 8.54% |
| CCOC(=O)CSc1nnc(CNC(=O)c2cccs2)n1-c1ccccc1 | -4.34% |
| Cc1ccc(-c2cc(C(=O)NCc3cn(C)nc3C)c3cc(Br)ccc3n2)cc1 | -1.17% |
| Cc1ccc2[nH]c3c(c2c1)CN(C(=O)CN1CCN(c2ccccc2)CC1)CC3 | -26.5% |
| COc1ccc(-c2cnc(SCCNC(=O)c3ccc4c(c3)OCO4)[nH]2)cc1 | 1.65% |
| COc1ccccc1CSc1ncc(-c2ccc([N+](=O)[O-])cc2)[nH]1 | -37.4% (active) |
| COc1cc(Cl)ccc1OCc1cc(C(=O)N(C)CCc2c(C)n[nH]c2C)no1 | -50% (active) |
| Cc1ccc(CC2C(=O)N(c3ccc(F)cc3)C(=O)C2C)cc1 (stereo unspecified) | -14.1% |
| CC(C)c1ccc(NC(=O)NC2CCCCC2)cc1 | -4.57% |
| CCOc1cccc2c1N[C@@H](c1ccc(C(=O)O)cc1)[C@H]1CC=C[C@@H]21 | -19.7% |
| COc1ccc(Cl)cc1NC(=O)Cn1c(=O)c2ccccc2n2nncc12 | 3.48% |
| c1ccc(-c2ccccc2OCCN2CCCCC2)cc1 | 8.41% |
| Cc1nc(C)c(-c2csc(NCCc3ccccc3)n2)s1 | -71% (active) |
| S=C(NCCc1ccccc1)NCc1ccccc1Cl | -29.8% |
| O=C(c1cc(-c2ccc(O)cc2)on1)N1CCOCC1 | -2.21% |
| CNC(=O)c1[nH]cnc1C(=O)N[C@@H](CC(C)C)C(=O)OC(C)(C)C | -1.57% |
| CSc1ncc(C(=O)NCc2ccccc2Cl)c(C(F)(F)F)n1 | 2.06% |
